# The whole screen tested about 39,000 compounds, of which about 1,500 (3.8%) were called active. Shown is part of a subset that was picked to be rich in actives.
# System: HSkMC (human skeletal muscle cells)
# Assay: cytotoxicity call (relative viability < 0.9)
# Details: 10 µM
row,Structure (SMILES),cytotoxicity call
1,COCC#Cc1ccc2c(c1)O[C@@H](CN(C)Cc1ccc3c(c1)OCO3)[C@H](C)CN([C@@H](C)CO)S2(=O)=O,inactive
2,O=C(C[C@H]1C[C@@H]2c3cc(NC(=O)NC4CCCC4)ccc3O[C@@H]2[C@@H](CO)O1)NCc1ccc(-c2ccccc2)cc1,active
3,Cc1ccc(-c2csc(-c3ccc(CN)cc3)n2)cc1,active
4,COc1ccc(cc1)CN1C[C@]2(CCN(CC2)Cc2ccccc2OC)c2c([nH]c3cc(ccc23)OC)[C@@H]1CO,inactive
5,COCCNC(=O)C[C@@H]1CC[C@H]2[C@@H](COC[C@@H](O)CN2C(=O)Nc2ccc3c(c2)OCO3)O1,inactive
6,C=CCN(C(=O)[C@H]1N(CCOCCO)C(=O)[C@H]2[C@H](C(=O)O)[C@@H]3C=C[C@@]21O3)c1ccc(OC)cc1,inactive
7,COc1ccccc1C#Cc1ccc2c(c1)O[C@H](CN(C)Cc1cncnc1)[C@@H](C)CN([C@@H](C)CO)S2(=O)=O,inactive
8,C[C@@H]1CN([C@@H](C)CO)C(=O)c2cc(NS(=O)(=O)c3cccs3)ccc2O[C@@H](C)CCCCO[C@@H]1CN(C)C(=O)Nc1ccccc1,inactive
9,COc1ccc(NC(=O)Nc2ccc3c(c2)CC(=O)N([C@H](C)CO)C[C@@H](C)[C@@H](CN(C)Cc2ccc(Oc4ccccc4)cc2)O3)cc1,inactive
10,C[C@H](CO)N1C[C@H](C)[C@H](CN(C)C(=O)NC2CCCCC2)Oc2cc(-c3cccnc3)ccc2S1(=O)=O,inactive
11,CCCNc1ncnc(N)c1[N+](=O)[O-],inactive
12,C[C@@H]1CCCCO[C@@H](CN(C)Cc2ccccc2)[C@H](C)CN([C@@H](C)CO)C(=O)c2cc(NC(=O)c3ccncc3)ccc2O1,inactive
13,C[C@@H]1CN([C@H](C)CO)C(=O)c2cc(NC(=O)Cn3cnnn3)ccc2O[C@H]1CN(C)CC1CCCCC1,inactive
14,O=C(N[C@@H]1CC=CC[C@H](CC(=O)N(CCO)Cc2ccccc2)C(=O)NC[C@H](c2ccccc2)OC1=O)OCC1c2ccccc2-c2ccccc21,inactive
15,O=C(CCCCC(=O)N/N=C/c1cc[n+]([O-])cc1)NO,inactive
16,C[C@H](CO)N1C[C@H](C)[C@@H](CN(C)Cc2ccc(Oc3ccccc3)cc2)Oc2c(NC(=O)Nc3cccc4ccccc34)cccc2C1=O,active
17,C[C@@H]1CN([C@H](C)CO)C(=O)c2cc(NS(=O)(=O)c3ccc(Cl)cc3)ccc2O[C@H]1CN(C)Cc1ccc(Cl)c(Cl)c1,inactive
18,Cc1noc(C)c1S(=O)(=O)N(C)C[C@@H]1OCCCC[C@@H](C)Oc2ccc(NC(=O)Nc3ccc(F)cc3)cc2C(=O)N([C@@H](C)CO)C[C@H]1C,inactive
19,CS(=O)(=O)O.Oc1ccc(C2CNCCc3c2cc(O)c(O)c3Cl)cc1 (configuration not stated),inactive
20,COc1cc(O)c2c(=O)cc(C)oc2c1CC=C(C)C,inactive
21,C[C@@H]1CCCCO[C@@H](CN(C)Cc2ccc(C(=O)Nc3ccccc3N)cc2)[C@@H](C)CN([C@H](C)CO)C(=O)c2cc(NC(=O)Nc3ccc4c(c3)OCO4)ccc2O1,inactive

row,Structure (SMILES),cytotoxicity call
1,Nc1nnc(CC(=O)O)[nH]1,inactive
2,CCOC(=O)[C@H]1C/C=C/C[C@H](C(=O)OCC)C(=O)O[C@H]2[C@@H](OC)O[C@H](CO)[C@@H](OC(=O)c3c(OC)cccc3OC)[C@@H]2OC1=O,inactive
3,C[C@@H]1CN([C@H](C)CO)C(=O)Cc2cc(NC(=O)Nc3ccc(C(F)(F)F)cc3)ccc2O[C@@H]1CN(C)S(C)(=O)=O,inactive
4,C[C@@H]1CN([C@H](C)CO)C(=O)c2cc(C#CCN(C)C)cnc2O[C@@H]1CN(C)C(=O)c1ccc2c(c1)OCO2,inactive
5,C[C@H]1CCCCO[C@@H](CN(C)C(=O)Nc2cccc3ccccc23)[C@@H](C)CN([C@@H](C)CO)C(=O)c2cc(NS(=O)(=O)c3cn(C)cn3)ccc2O1,active
6,C[C@@H]1CN([C@@H](C)CO)C(=O)c2cc(NC(=O)Cc3cn(C)c4ccccc34)ccc2O[C@H]1CN(C)Cc1ccc(-c2ccccc2)cc1,inactive
7,CC(C)NC(=O)Nc1cccc2c1O[C@H](CN(C)Cc1ccc(-c3ccccc3)cc1)[C@H](C)CN([C@@H](C)CO)C2=O,inactive
8,C[C@@H]1CN([C@H](C)CO)C(=O)c2ccccc2-c2ccccc2CO[C@@H]1CN(C)C(=O)Nc1cccc(Cl)c1Cl,inactive
9,C[C@@H]1CN([C@@H](C)CO)C(=O)Cc2cc(NC(=O)Nc3ccc(C(F)(F)F)cc3)ccc2O[C@H]1CN(C)Cc1ccc(Cl)c(Cl)c1,active
10,COc1ccc([Si](C)(C)[C@H]2[C@H](CC(=O)N3Cc4ccccc4C[C@H]3CO)O[C@@]3(C(=O)N(C)c4c(Br)cc(C)cc43)[C@@H]2C)cc1,active
11,Cc1cc(C)n([C@@H](C)CN)n1,inactive
12,Cc1noc(C)c1S(=O)(=O)Nc1ccc2c(c1)CC(=O)N([C@H](C)CO)C[C@H](C)[C@@H](CN(C)S(=O)(=O)c1cccs1)O2,inactive
13,COc1ccc(S(=O)(=O)Nc2ccc3c(c2)C(=O)N([C@H](C)CO)C[C@@H](C)[C@@H](CN(C)Cc2ccc(Cl)c(Cl)c2)O3)cc1,inactive
14,COc1ccc(NC(=O)Nc2ccc3c(c2)C(=O)N([C@@H](C)CO)C[C@H](C)[C@H](CN(C)Cc2ccncc2)OCCCC[C@@H](C)O3)cc1,inactive
15,COc1ccc(S(=O)(=O)N(C)C[C@H]2OCCCC[C@@H](C)Oc3ccc(NC(=O)Nc4ccc5c(c4)OCO5)cc3C(=O)N([C@@H](C)CO)C[C@@H]2C)cc1,inactive
16,Cc1noc(C)c1NC(=O)Nc1ccc2c(c1)C(=O)N([C@H](C)CO)C[C@H](C)[C@@H](CN(C)Cc1ccc(Oc3ccccc3)cc1)O2,inactive
17,C[C@@H]1CCCCO[C@H](CN(C)C(=O)Nc2ccc(C(F)(F)F)cc2)[C@H](C)CN([C@@H](C)CO)C(=O)c2cc(NS(=O)(=O)c3ccc(Cl)cc3)ccc2O1,inactive
18,CC(C)NC(=O)N(C)C[C@@H]1Oc2ccc(NC(=O)Cc3ccccc3)cc2C(=O)N([C@@H](C)CO)C[C@@H]1C,inactive
19,C[C@H]1CN([C@@H](C)CO)C(=O)c2cccc(NS(=O)(=O)c3cn(C)cn3)c2O[C@H]1CN(C)S(=O)(=O)c1cccs1,inactive
20,C[C@H]1CN([C@@H](C)CO)C(=O)c2cc(NC(=O)Nc3ccc(C(F)(F)F)cc3)ccc2O[C@@H]1CN(C)C(=O)Nc1ccccc1,inactive
21,C=CCNC(=O)[C@@H]1[C@H]2C(=O)O[C@H](c3ccccc3)[C@H](c3ccccc3)N2[C@H](c2ccccc2OCCO)[C@@]12C(=O)Nc1ccc(C#CC3=CCCCC3)cc12,active
